This note sets out measurements from the OligoGym collection.
Further: reference of the scale not given here.

The target of the first test is EFNB2. As to the kind of experiment: pooled miR-30 sensor sort-seq; sequence = guide strand. The conditions noted are these: shRNA.
For TAGTGCATCTGTCTGCTTGGTC, the sensor-assay potency score (higher = more potent) was 0.00867.

The sequence TTTTCCTTCTTAATAGTGCATC gave a sensor-assay potency score (higher = more potent) of -0.818.

For TATAGTACCAGTCCTTGTCCAG, the sensor-assay potency score (higher = more potent) was -0.415.

In a further test the target is EGFLAM. Described as above. The conditions noted are these: shRNA.
For ATAACAATATCTTCTGAGCAGC, the sensor-assay potency score (higher = more potent) is -1.01.

Turning to ACACATTTGATCTTGATCCTGA, the sensor-assay potency score (higher = more potent) came to 0.527.

Take TTAGATATAGACATCTTCTTGC: the sensor-assay potency score (higher = more potent) came to 0.604.

As for TCTCTGTAGAGCATAACCGTGT, the sensor-assay potency score (higher = more potent) is -0.368.

The sequence TTGATGTGTGATCTCTGGCAGC gave a sensor-assay potency score (higher = more potent) of -0.345.

TGAATCACAACACAGTCACTGA gave a sensor-assay potency score (higher = more potent) of -0.715.

Take TAAGCTGCTATGCTCACACGAT: the sensor-assay potency score (higher = more potent) is -0.515.

Sequence TAGTCATTGACACAGAAGCTGT yielded a sensor-assay potency score (higher = more potent) of -1.47.

Consider TTGAGGTCCACTTCTTGTCGAA, for which the sensor-assay potency score (higher = more potent) was -0.198.

Turning to TTCTTGTCGAAATCTGGCCTGA, the sensor-assay potency score (higher = more potent) is -0.665.

Sequence ATCTCTGTAGAGCATAACCGTG yielded a sensor-assay potency score (higher = more potent) of -1.58.

Regarding TAGAGCATAACCGTGTGCCAAC, the sensor-assay potency score (higher = more potent) was -1.37.

In another test the target is EGF. The test is described as above. The conditions noted are these: shRNA.
For TACTGTAATGATTCCTTCCTGT, the sensor-assay potency score (higher = more potent) came to 0.571.

With TCTTCTGACACTCTAGTCTTGG, the sensor-assay potency score (higher = more potent) was -0.41.

In the case of TAAATTTTGAAACTACTGGCAA, the sensor-assay potency score (higher = more potent) was -0.0191.

TTGCAAACAAATTATGCTGTGT returned a sensor-assay potency score (higher = more potent) of 0.205.

As to TAATGTGGACAGAACCTCCATC, the sensor-assay potency score (higher = more potent) is -0.544.

In the case of TTGTCTTTCTAAATCCACCCAA, the sensor-assay potency score (higher = more potent) is 0.0842.

In turn, TTCTGTAATGTTATCTTCTGAC gave a sensor-assay potency score (higher = more potent) of -0.544.

TTGACCAAATAACTTCTTCATT came in with a sensor-assay potency score (higher = more potent) of -1.32.

Sequence TTCTCTGTTGTACTGAATCCAA had a sensor-assay potency score (higher = more potent) of -0.8.

The sequence TTCATTAACATCTTCACAGTAC came in with a sensor-assay potency score (higher = more potent) of 0.809.

For the sequence TATATTACATACTCTCTCTTGC, the sensor-assay potency score (higher = more potent) is 0.906.

With TAAATCACTCCTTCCAATCAGA, the sensor-assay potency score (higher = more potent) is -0.116.

Take TTGAGTAGGTGATTAGTCGTAG: the sensor-assay potency score (higher = more potent) amounted to 0.0164.

TTAATTCTAACCATGTCCTTTC displayed a sensor-assay potency score (higher = more potent) of -0.226.

As for TTAGATCAACTTCACCACCTGC, the sensor-assay potency score (higher = more potent) was -0.392.

Consider TAAACCTTTCTACTGGATCAAC, for which the sensor-assay potency score (higher = more potent) was -1.16.

As to TATCAGAACATAGTTTTCCATC, the sensor-assay potency score (higher = more potent) is -1.09.

As to TTACATACTCTCTCTTGCCTTG, the sensor-assay potency score (higher = more potent) is -0.0399.

For the sequence TTAGTGATTATTTTGGAACGTT, the sensor-assay potency score (higher = more potent) worked out at 0.208.

AAACAAGTTGATGACATCGTTT showed a sensor-assay potency score (higher = more potent) of -0.985.

Turning to TATCGGGTGAGGAACAACCGCT, the sensor-assay potency score (higher = more potent) was -0.49.

Sequence TTGAGAATTGGCAAACAGCAAA had a sensor-assay potency score (higher = more potent) of -1.09.

The sequence TTACTTACAATCTTGTAACTGA registered a sensor-assay potency score (higher = more potent) of 0.581.
